The sample as a whole holds a higher share of hits than the screen did.
Artemis endo inh: inhibitors of human Artemis endonuclease activity; inhibition, % at 10 µM; recombinant Artemis, quenched FAM hairpin cleavage fluorescence; 30,000 tested, 0.78% active; Q96SD1;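 active = at 10 µM dose, at least 30% inhibition, measured as corrected fluorescence normalized to stimulator and neutral control wells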
Target sequence (Q96SD1 whole entry, looked up): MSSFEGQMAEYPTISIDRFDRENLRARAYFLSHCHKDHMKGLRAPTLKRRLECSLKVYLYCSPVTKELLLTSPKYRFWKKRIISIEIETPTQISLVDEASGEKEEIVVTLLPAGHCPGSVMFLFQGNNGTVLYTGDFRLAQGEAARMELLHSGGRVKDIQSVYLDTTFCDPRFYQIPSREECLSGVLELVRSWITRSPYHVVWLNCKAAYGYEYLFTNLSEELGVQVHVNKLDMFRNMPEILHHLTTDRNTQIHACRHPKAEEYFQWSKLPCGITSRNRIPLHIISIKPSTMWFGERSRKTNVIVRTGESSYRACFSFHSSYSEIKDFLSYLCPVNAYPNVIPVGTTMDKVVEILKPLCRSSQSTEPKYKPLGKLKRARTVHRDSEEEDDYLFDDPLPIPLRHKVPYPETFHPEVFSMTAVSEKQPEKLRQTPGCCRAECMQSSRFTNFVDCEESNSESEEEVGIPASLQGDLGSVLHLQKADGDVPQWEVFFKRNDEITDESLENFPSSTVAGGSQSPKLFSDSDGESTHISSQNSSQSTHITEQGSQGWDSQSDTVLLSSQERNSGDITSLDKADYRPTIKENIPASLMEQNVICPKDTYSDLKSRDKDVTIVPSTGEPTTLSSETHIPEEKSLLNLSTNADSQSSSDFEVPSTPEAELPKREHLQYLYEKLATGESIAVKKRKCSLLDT
Numbers without * were called inactive.

SMILES	Artemis endo inh
CCC(C)(C)NC(=O)C(c1ccc(C)cc1)N(Cc1ccco1)C(=O)CCC(=O)Nc1nccs1 (stereo unspecified)	5
C/C(=N/NC(=O)c1ccoc1C)C12CC3CC(CC(C3)C1)C2	3
O=C(Cc1cn2ccsc2n1)OCc1ccccc1	-6
Cc1nn(Cc2c(Cl)cccc2Cl)c(C)c1NC(=O)c1cnn2c(C(F)F)cc(-c3ccccc3)nc12	25
COC(=O)COc1ccc(C2NC(=O)NC(c3ccccc3)=C2C(C)=O)cc1OC (stereo unspecified)	4
CCOC(=O)c1c(NC(=O)CSc2nnnn2-c2ccccc2)sc2c1CCC(C)C2 (stereo unspecified)	-4
CCNc1nc2c(c(=O)n(Cc3ccccc3)c(=O)n2C)n1Cc1ccccc1	4
O=C1c2ccccc2C(=O)c2c1oc(C(F)(F)F)c2C(=O)c1ccccc1	42*
O=C(O)c1cccc(NC(=S)NC(=O)C(c2ccccc2)c2ccccc2)c1	25
O=C(Cc1cn2ccsc2n1)Nc1nc2c(s1)CN(Cc1ccccc1)CC2	57*
Cc1[nH]n2c(=O)c3c(nc2c1-c1ccccc1)CCC3	-1
CCOC(=O)Cc1cc(=O)n2[nH]c(C)c(-c3ccc(OC)cc3)c2n1	5
Nc1c(-c2ccccc2)cnn1C1CCS(=O)(=O)C1 (stereo unspecified)	-17
Cc1oc2c(c1C(=O)c1ccccc1)C(=O)C(=O)c1ccccc1-2	59*
CC1=NOC(=O)/C1=C\c1ccc(-c2cc(Cl)ccc2Cl)o1	37*
CCCOc1ccc(C(=O)NNC(=S)NC(=O)c2cc(-c3ccccc3)nc3ccccc23)cc1	11
CCCc1ccccc1OCCNC(C)=O	-4
O=C(NCc1cccnc1)/C(=C/c1ccc(-c2cccc(Cl)c2)o1)S(=O)(=O)c1ccccc1	1
CC(=O)N(/N=C1\Sc2ccccc2C1=O)c1ccc(C)cc1C	10
CCOC(=O)c1ccc(NC(=O)CCOc2ccccc2)cc1	2
COc1ccc(-c2[nH]ncc2/C=C(/C#N)C(=O)NC2CCCCCC2)cc1	7
Cc1ccc(-c2cc(C(F)F)n3ncc(C(=O)Nc4c(C)nn(Cc5c(Cl)cccc5Cl)c4C)c3n2)cc1	32*
COc1cc2c(C#N)c(N3CCN(c4ccccc4OC)CC3)nc(N)c2c(N)n1	45*
COc1ccc(OCCCC(=O)NC(C)c2ccccc2)cc1 (stereo unspecified)	-7
CC1(C)CC(NC(=O)c2coc(=O)c(Br)c2)CC(C)(C)N1	-11
SMILES	Artemis endo inh
CC(=O)C(Sc1nc(NC(C)(C)C)nc(N(C)C)n1)C(C)=O	7
CC(C(=O)O)C1SC(=O)NC1=O (stereo unspecified)	-8
COC(=O)c1ccc(NC(=O)c2cn(-c3ccccc3)nc2-c2ccncc2)cc1	7
O=C(Nc1cccnc1Cl)C1c2ccccc2Oc2ccccc21	1
CSc1nc2nc(-c3ccccc3)cc(=O)n2[nH]1	-2
O=S(=O)(Cc1ccccc1)c1cnc2ccccc2n1	-9
O=C(NC(C(=O)N/N=C/c1c2ccccc2cc2ccccc12)c1n[nH]c(=O)c2ccccc12)c1ccccc1 (stereo unspecified)	44*
CC1(c2ccc(Cl)c(Cl)c2)NC(=S)N2C1NC(=S)N2c1ccccc1 (stereo unspecified)	2
Cc1ccc(N=Cc2c(O)n(-c3cc(Cl)ccc3N3CCOCC3)c(=O)c3ccccc23)cc1C	6
COc1ccc(C(=O)Nc2ccc(OCC(F)(F)C(F)F)c(C(F)(F)F)c2)cc1OC	10
O=C(NCCCNC(=O)c1ccco1)c1ccco1	7
NNC(=O)Cn1c(SCc2ccccc2)nc2ccccc21	0
O=C(O)/C=C/C(=O)Nc1ccccc1-c1ccccc1	2
COc1ccccc1N1CCN(c2nc(N)c(C#N)c(CC#N)c2C#N)CC1	-3
COC(=O)[C@@H]1[C@@H](C#N)C2(c3ccccc3-c3ccccc32)N(c2ccc(Cl)cc2)N1C#N	40*
COc1ccc(CNC(=O)C(c2ccco2)N(C(=O)c2csnn2)c2cccc(C)c2C)cc1 (stereo unspecified)	-1
CCCCCC(=O)OC(CN1CCCCC1)CN1CCCC1=O (stereo unspecified)	-7
O=C(Cc1ccccc1)NC(Nc1ccccc1)C(Cl)(Cl)Cl (stereo unspecified)	31*
C/C(=N\O)c1ccccc1C(=O)O	46*
Cc1ccccc1NC(=O)CN1C(=O)S/C(=C\c2cccn2-c2cccc(C(=O)O)c2)C1=O	22
Cc1ccccc1C(=O)NCc1nnc(SCC(=O)N2CCN(c3ccccc3)CC2)n1C	1
CCN1CCn2c3c(c4cc(Br)ccc42)CCCC31 (stereo unspecified)	-10
Cc1cccc(C)c1NC(=O)/C(=C/c1ccco1)c1ccccc1	0
O=C(NCc1ccco1)Nc1ccc2nsnc2c1	9
COc1ccccc1NC(=O)c1[nH]c(C)c(C(C)=O)c1C	-4
SMILES	Artemis endo inh
COc1ccc(/C=N/Nc2ccccc2)cc1Cn1nc(C)c([N+](=O)[O-])c1C	1
COc1ccccc1NC(=O)CN1CCN(CC(=O)Nc2ccc(OCc3ccccc3)cc2)CC1	5
CCN(CC)c1ccc(/C=N/Nc2nc3ccccc3[nH]2)c(O)c1	38*
CC1CCCC(C)N1C(=O)CSc1nnc(C2CCCCC2)o1 (stereo unspecified)	0
CC(C)(C)c1ccc(OCc2ccc(C(=O)N/N=C/c3ccc([N+](=O)[O-])cc3)o2)cc1	17
CCOC(=O)CCCNC(=O)COC(=O)c1ccc(O)cc1	-3
CCn1c(SCC(=O)N2CCC(C(N)=O)(N3CCCCC3)CC2)nnc1-c1ccccc1	-2
Cc1c(C)n(C(=O)CN2CCC(C)CC2)c2ccccc12	1
N#Cc1c(C(F)(F)F)cc(C2CC2)nc1N1CCCC1	2
COc1ccc(C(=O)OC(C(=O)c2ccccc2)c2ccccc2)cc1 (stereo unspecified)	9
COc1cc(-n2ccnc2SC)c(Cl)cc1Cl	52*
O=C(CC(c1ccccc1)c1ccccc1)OCn1nnc2ccccc2c1=O	3
O=C(Nc1ccc2oc(-c3cccc4ccccc34)nc2c1)c1ncn[nH]1	32*
Cc1sc(NC(=O)C2CCCCC2C(=O)O)c(C(N)=O)c1-c1ccc(C(C)C)cc1 (stereo unspecified)	27
Nc1cc(C(=O)OCC(=O)NCc2ccco2)ccc1Cl	-6
CCCc1cc(C(=O)N/N=C/c2ccc(C)o2)c2ccccc2n1	-3
Cc1cc2c(=O)n(CC(=O)N3CCN(c4ccc(F)cc4)CC3)cnc2s1	-6
Cc1ccc(N=Nc2c(=O)[nH]n3c(=O)cc(C)[nH]c23)cc1	12
Cc1nnc(C)n1/N=C/c1cccn1C	2
O=C(Nc1cccc(C(F)(F)F)c1)c1ccc2nc(-c3ccco3)c(-c3ccco3)nc2c1	42*
CCn1c(=O)c(C(=O)NCCCO)c(O)c2ccccc21	-7
Cc1sc(NC(=O)C2CCCCC2C(=O)O)c(C(N)=O)c1-c1ccc(C(C)(C)C)cc1 (stereo unspecified)	40*
CCN(CCNC(=O)CN1CCN(Cc2ccc(Cl)cc2)C1=O)c1ccccc1	0
Cc1nc(-c2ccccc2)sc1-c1nc(-c2ccncc2)ncc1S(=O)(=O)c1ccccc1	15
C#CC(C)(CC)NC(=O)Cn1nnc(-c2ccc(S(C)(=O)=O)cc2)n1 (stereo unspecified)	-3
C(=N\N1CCN(C2c3ccccc3-c3ccccc32)CC1)/c1cccnc1	8
